ChEMBL document CHEMBL4513146, “CO-ADD screening of Karazin Kharkiv National University (Ukraine) compounds”
Results with a measured potency or affinity are listed apart.

Legend:
Staphylococcus aureus = conditions: Concentration 32 ug.mL-1;; ASSAY_TEST Inhibition of Bacterial Growth; detection method Absorption (OD600); MEDIA CAMHB; plate type 384well; NBS; CORNING #3640; time 18 hr
Escherichia coli = conditions: Concentration 32 ug.mL-1;; ASSAY_TEST Inhibition of Bacterial Growth; detection method Absorption (OD600); MEDIA CAMHB; plate type 384well; NBS; CORNING #3640; time 18 hr

Row | SMILES | Inhibition (Staphylococcus aureus) | Inhibition (Escherichia coli)
1 | Cc1ccc(NC(=O)Cn2nc3ccc(SC(C)(C)C)nn3c2=O)c(C)c1 | 13% | -1.14%
2 | COc1ccccc1CNC(=O)Cn1nc2c(N3CCSCC3)nccn2c1=O | 5.62% | -5.9%
3 | COc1cccc(CN(c2cccc(F)c2)S(=O)(=O)c2ccc3nnc(C)n3c2)c1 | -5.28% | -2.32%
4 | COc1ccc(N(Cc2ccc(C)cc2)S(=O)(=O)c2ccc3nnc(C)n3c2)cc1 | -1.53% | -8.35%
5 | O=C(CCc1nnc2c(N3CCCCC3)nc3ccccc3n12)NCc1ccc2c(c1)OCO2 | 17.67% | 2.95%
6 | O=C(Cn1nc2c(Oc3ccccc3)nccn2c1=O)Nc1ccccc1C(F)(F)F | 2.85% | -0.6%
7 | CCOC(=O)c1cccc(NC(=O)CSc2nnc3ccc(C(=O)Nc4cccc(F)c4)cn23)c1 | 5.02% | -5.71%
8 | Cc1nnc2c(SCC(=O)Nc3ccc(F)cc3F)nc3ccccc3n12 | 11.73% | 2.93%
9 | COc1cccc(NC(=O)Cn2nc3ccc(-c4ccc(Cl)cc4)nn3c2=O)c1 | -8.23% | -11.86%
10 | COc1ccccc1-n1ccn2c(SCc3cccc(F)c3)nnc2c1=O | 11.17% | -7.27%
11 | C=Cc1ccc(CN(c2ccc(F)c(F)c2)S(=O)(=O)c2cccn3cnnc23)cc1 | -2.72% | -13.7%
12 | O=S(=O)(c1ccc2nncn2c1)N(Cc1cccc(F)c1)c1cc(F)cc(F)c1 | 0.07% | -4.91%
13 | COc1cccc(Oc2nccn3c(=O)n(CC(=O)Nc4ccc(OC)c(OC)c4)nc23)c1 | 15.47% | -2.07%
14 | Cc1ccc(CN(c2cccc(F)c2)S(=O)(=O)c2ccc3nnc(C)n3c2)cc1 | -4.51% | -15.84%
15 | CCc1nnc2c(S(=O)(=O)N(Cc3ccccc3C)c3ccc(C(C)C)cc3)cccn12 | 3.95% | -8.12%
16 | CC(C)CCn1c(=O)c2sccc2n2c(=O)n(CC(=O)N3CCC(Cc4ccccc4)CC3)nc12 | -19.02% | -15.19%
17 | COc1cccc(Oc2nccn3c(=O)n(CC(=O)Nc4ccc5c(c4)OCO5)nc23)c1 | 9.63% | -4.07%
18 | O=C(Cn1nc2nc(Nc3ccc(F)cc3)ccn2c1=O)N1CCCc2ccccc21 | 5.55% | -6.76%
19 | CC(C)c1ccc(NC(=O)Cn2nc3c(N4CCCCC4)nccn3c2=O)cc1 | -8.03% | -4.05%
20 | COc1ccc(NC(=O)Cn2nc3nc(Nc4ccc(F)cc4)ccn3c2=O)cc1F | -2.83% | -10.06%
21 | Cc1nnc2c(S(=O)(=O)N(Cc3ccc(F)cc3)c3ccc(F)c(F)c3)cccn12 | 15.7% | 3.7%
22 | COc1ccc(-c2cc3c4nn(CC(=O)Nc5cc(OC)cc(OC)c5)c(=O)n4ccn3n2)cc1 | -11.7% | -10.82%
23 | COc1cccc(CN(c2ccc(F)c(F)c2)S(=O)(=O)c2ccc3nncn3c2)c1 | -3.79% | -13.18%
24 | COc1ccc(OC)c(NC(=O)Cn2nc3ccc(SCc4ccc(Cl)cc4)nn3c2=O)c1 | -2.6% | -8.88%

Row | SMILES | Inhibition (Staphylococcus aureus) | Inhibition (Escherichia coli)
25 | CCCCN(CC)c1ccc2nnc(CCc3nc(-c4ccc(OCc5ccccc5)cc4)no3)n2n1 | 4.18% | -2.08%
26 | COc1cccc(CNC(=O)CSc2nnc3ccc(C(=O)Nc4cccc(F)c4)cn23)c1 | 9.49% | -5.27%
27 | COc1ccccc1Cn1c(=O)c2sccc2n2c(=O)n(Cc3ccc(Br)cc3)nc12 | 5.17% | 2.24%
28 | O=C(Cn1nc2c(SC3CCCCC3)nccn2c1=O)Nc1ccccc1F | 2.83% | -6.05%
29 | Cc1ccccc1NC(=O)Cn1nc2ccc(SC3CCCCC3)nn2c1=O | 2.21% | -7.39%
30 | Cc1ccc(CSc2nnc3c(=O)n(-c4ccc(Br)cc4)ccn23)cc1 | 13.68% | -2.08%
31 | CCCCn1c(=O)c2sccc2n2c(CCC(=O)Nc3ccc(OC(F)(F)F)cc3)nnc12 | 0.43% | -8.31%
32 | Cc1ccc(NC(=O)Cn2nc3c(Oc4ccccc4C)nccn3c2=O)cc1F | 8.06% | -0.85%
33 | CCc1ccc(N(Cc2ccccc2)S(=O)(=O)c2cccn3cnnc23)cc1 | 5.64% | -1.12%
34 | Cc1ccc(NC(=O)Cn2c(=O)c3nnc(C(C)C)n3c3ccccc32)cc1F | 13.81% | 1.95%
35 | COC(=O)c1ccccc1NC(=O)Cn1nc2c(Oc3ccccc3C)nccn2c1=O | 4.43% | -5.27%
36 | Cc1ccc(-c2cc3c4nn(CC(=O)Nc5ccccc5Br)c(=O)n4ccn3n2)cc1C | 9.34% | -2.39%
37 | CCc1ccccc1NC(=O)Cn1c(=O)c2nnc(C(C)C)n2c2ccccc21 | 5.45% | 0.46%
38 | COc1cc(OC)c(NC(=O)Cn2nc3ccc(-c4ccc(C)c(C)c4)nn3c2=O)cc1Cl | 2.47% | -7.33%
39 | CCCCOc1ccc(-c2cc3c4nnc(SCC(=O)Nc5c(C)cccc5CC)n4ccn3n2)cc1 | -40.6% | -38.25%
40 | Cc1ccc(-c2cc3c4nn(CC(=O)Nc5ccc(F)cc5Cl)c(=O)n4ccn3n2)cc1 | -0.44% | -5.61%
41 | Cc1ccc(NC(=O)c2ccc3nnc(SCC(=O)Nc4ccc(F)cc4)n3c2)cc1 | 14.37% | 5.45%
42 | O=C(Cn1nc2c(N3CCSCC3)nc3ccccc3n2c1=O)Nc1ccc(Br)cc1 | -2.29% | -4.32%
43 | O=c1c2sccc2n2c(=O)n(Cc3c(F)cccc3Cl)nc2n1CCc1ccccc1 | 3.01% | -6.52%
44 | CCc1ccc(NC(=O)Cn2nc3c(Oc4cccc(OC)c4)nccn3c2=O)cc1 | 5.31% | -1.12%
45 | Cc1ccc(CNC(=O)Cn2nc3c(SC4CCCCC4)nccn3c2=O)cc1 | 7.11% | -3.86%
46 | COc1ccc(NC(=O)Cn2nc3c(Sc4cccc(C)c4)nccn3c2=O)cc1Cl | -3.33% | -13.54%
47 | Cc1ccc(C)c(NC(=O)Cn2nc3c(N4CCCC(C)C4)nccn3c2=O)c1 (configuration not stated) | -2.35% | -6.19%
48 | CCOc1ccc(-n2ccn3c(SCC(=O)Nc4cc(F)ccc4F)nnc3c2=O)cc1 | -3.91% | 1.2%

Row | SMILES | Inhibition (Staphylococcus aureus) | Inhibition (Escherichia coli)
49 | CCc1ccccc1Sc1nccn2c(=O)n(CC(=O)NCc3cccs3)nc12 | 6.5% | -12.39%
50 | CCCN(C)c1nccn2c(=O)n(CC(=O)Nc3cccc(C(C)=O)c3)nc12 | 10.12% | -7.5%
51 | Cc1ccccc1Oc1nccn2c(=O)n(CC(=O)Nc3ccc(Cl)c(Cl)c3)nc12 | 7.54% | -4.77%
52 | COc1cccc(CN(c2ccc(F)cc2)S(=O)(=O)c2ccc3nnc(C)n3c2)c1 | -1.25% | -6.02%
53 | CC(C)c1ccc(NC(=O)CSc2nnc3c(=O)n(-c4ccccc4)ccn23)cc1 | 3.45% | -7.12%
54 | Cc1nnc2ccc(S(=O)(=O)N(Cc3cccc(F)c3)c3ccc(F)cc3)cn12 | -0.57% | -11.39%
55 | O=C(Cn1nc2c3c4c(sc3ncn2c1=O)CCCC4)NCCc1ccc(Cl)cc1 | 7.1% | 2.28%
56 | COc1cccc(Cn2nc3ccc(-c4ccccc4)nn3c2=O)c1 | 13.4% | -1.58%
57 | CCCCn1c(=O)c2sccc2n2c(=O)n(CC(=O)c3ccc(OC)c(OC)c3)nc12 | 13.6% | 0.21%
58 | COc1ccc(CNC(=O)Cn2nc3c(Sc4ccc(C)cc4C)nccn3c2=O)cc1 | 6.57% | -1.79%
59 | Cc1ccc(C)c(CSc2nnc3c(=O)n(-c4ccc(F)c(F)c4)ccn23)c1 | 21.94% | -0.2%
60 | COc1cccc(-n2ccn3c(SCC(=O)c4ccc(Br)cc4)nnc3c2=O)c1 | 12.63% | 0.58%
61 | COc1ccccc1Cn1c(=O)c2sccc2n2c(=O)n(Cc3ccccc3)nc12 | 4.84% | -5.32%
62 | CCc1nnc2c(SCC(=O)Nc3ccc(C)cc3Br)nc3ccccc3n12 | 2.22% | -2.07%
63 | CCOC(=O)c1ccccc1NC(=O)Cn1nc2c(Oc3cccc(OC)c3)nccn2c1=O | -10.31% | 1.57%
64 | CCOc1ccc(C(=O)CSc2nnc3c(=O)n(-c4ccc(Br)cc4)ccn23)cc1 | 15.75% | -1.32%
65 | O=C(Cn1nc2c3cc(-c4ccc(Cl)cc4)nn3ccn2c1=O)Nc1ccc2c(c1)OCCO2 | -0.49% | -1.57%
66 | O=C(CCc1nnc2c(N3CCCCC3)nc3ccccc3n12)NCc1ccc(Br)cc1 | 2.96% | -5.93%
67 | O=C(Cn1nc2ccc(-c3ccc(Cl)cc3)nn2c1=O)NC1CCCC1 | 12.95% | 1.75%
68 | CC(C)c1ccc(N(Cc2cc(F)cc(F)c2)S(=O)(=O)c2cccn3cnnc23)cc1 | 8.68% | -1.47%
69 | COc1ccc(N(Cc2cccc(OC)c2)S(=O)(=O)c2ccc3nnc(C)n3c2)cc1 | -9.05% | 0.15%
70 | CCc1ccccc1NC(=O)Cn1nc2c(SCc3ccc(Cl)cc3)nccn2c1=O | 9.03% | -5.25%
71 | CC(C)c1nnc2c(SCC(=O)Nc3ccccc3C(F)(F)F)nc3ccccc3n12 | 6.66% | -3.21%
